Where “and” joins values, the source holds several entries; their conditions need not be identical. Equal entries are not always repeated. Results filed as inconclusive are left out. A call without a number means that no potency is given here. Unmarked numbers belong to inactive results. Calls of active or inactive are those of the source. Unless noted, calls come from the whole dose curve; as a rule, active = well fitted curve in the direction sought with a large enough effect in the repeat runs; inconclusive = weak or mixed curves; inactive = no such curve, though single readings can be large; an effect the other way counts as inactive or inconclusive.
Potency is the fitted concentration of half-maximal effect.

Chain of Estrogen receptor (Homo sapiens) (P03372 whole entry, looked up): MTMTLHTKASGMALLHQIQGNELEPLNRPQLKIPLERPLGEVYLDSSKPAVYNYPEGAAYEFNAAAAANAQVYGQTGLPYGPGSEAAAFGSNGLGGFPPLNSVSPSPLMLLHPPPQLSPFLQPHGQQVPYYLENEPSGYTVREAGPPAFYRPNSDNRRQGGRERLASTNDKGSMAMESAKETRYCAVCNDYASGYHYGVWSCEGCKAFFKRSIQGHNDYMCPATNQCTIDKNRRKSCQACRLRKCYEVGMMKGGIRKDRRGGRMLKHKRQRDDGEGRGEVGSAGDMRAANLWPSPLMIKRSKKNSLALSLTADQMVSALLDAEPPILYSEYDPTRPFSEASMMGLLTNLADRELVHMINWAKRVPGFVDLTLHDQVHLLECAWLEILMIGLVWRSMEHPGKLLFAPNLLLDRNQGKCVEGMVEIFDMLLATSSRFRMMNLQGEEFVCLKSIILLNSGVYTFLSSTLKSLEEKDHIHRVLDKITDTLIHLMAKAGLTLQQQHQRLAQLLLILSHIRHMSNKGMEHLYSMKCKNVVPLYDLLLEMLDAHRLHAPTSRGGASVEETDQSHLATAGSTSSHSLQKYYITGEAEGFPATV

One assay has as its target Estrogen receptor (Homo sapiens) (UniProt P03372). Put plainly: qHTS assay to identify small molecule antagonists of the estrogen receptor alpha (ER-alpha) signaling pathway using the BG1 cell line in the presence of 0.1 nM 17-beta-estradiol (AID 1259244). Note: nearly all actives have a fitted effect of over 50% in size. The note with it: VM7Luc4E2 (BG1) ERE-luciferase, antagonist mode, 0.1 nM E2, 22 h; series mostly up to 92.4 µM; activity change, negative = inhibition: at the top concentration. Put shortly: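 Antagonist mode: compounds in DMSO are pinned onto VM7Luc4E2 reporter cells, 0.1 nM final 17beta-estradiol is added, and after 22 h at 37C luciferase luminescence is measured with ONE-Glo.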
Background: qHTS replaces the single test concentration by a dilution series.
For the molecule `O=[N+]([O-])c1ccc(O)cc1`, the Potency entry is “inactive”.
Still for that read-out and setting: to `CN(C)C=O` belongs “inactive”.
On the same count and under the same terms, to `C=C(C)OC(C)=O` belongs “inactive”; to `CC(=O)/C=C/C1=C(C)CCCC1(C)C`, “inactive”.
The same measure, in the same setting: with `c1ccc2[nH]c(-c3cscn3)nc2c1` the entry was “inactive”.
With `Cc1cccc(C)c1O`, the Potency entry is “inactive”.
As to `Cc1cccc(Nc2cc(Cl)nc(SCC(=O)O)n2)c1C`, the Potency result was “inactive”.
As to `CC(=O)CCC(C)C`, the Potency result is “inactive”.
Still for that read-out and setting: with `COc1ccccc1NC(=O)CC(C)=O` the entry was “inactive”; with `COc1ccccc1O`, “inactive”.
Same read-out and setting: with `O=C(O)CCCCC1CCSS1` (stereo not given) the entry was “inactive”.
In the case of `CCCCOCCOCCOC(C)=O`, the Potency result is “inactive”.
On to `COc1cc2c(c(OC)c1OC)-c1ccc(OC)c(=O)cc1[C@@H](NC(C)=O)CC2`, for which the Potency is 27 µM (active).
Turning to `COC(=O)C1CCC(C(=O)OC)CC1` (stereo not given), the Potency result was “inactive”.
On the same count and under the same terms, to `COCC(C)N` (stereo not given) belongs “inactive”.
For `NC(=O)OCC(COC(N)=O)c1ccccc1`, the Potency entry was “inactive”.
Consider `CCCCOC(=O)CCCCCCCCC(=O)OCCCC`, for which the Potency result was “inactive”.

Tested on in the next assay: not listed separately
Put plainly: qHTS assay to identify small molecule phospholipidosis (PLD) inducers (AID 1259344; active = well fitted curve in the direction sought with a large enough effect; an effect the other way counts as inactive or inconclusive). Conditions: HepG2 phospholipidosis, LipidTOX Red imaging, 24 h; series mostly up to 38.3 µM; PLD induction: at the top concentration. Put shortly:
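Cells (HepG2, 900 per well) attach for 4 h, receive LipidTOX Red and compound together, incubate 24 h at 37 C, are fixed 30 min with paraformaldehyde/Hoechst, then imaged at one site per well.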
Take `O=C1OC(c2ccc(O)cc2)(c2ccc(O)cc2)c2ccccc21`: the “PLD induction” value is -0.374%.
Consider `NC(=O)c1ccc([N+](=O)[O-])cc1Cl`, for which the “PLD induction” value was -0.457%.
Still for that read-out and setting: with `c1ccc2[nH]c(-c3cscn3)nc2c1` the figure was -1.53%; with `CC1=C(/C=C/C(C)=C/C=C/C(C)=C/C(=O)O)C(C)(C)CCC1`, -0.389%; with `CCCCC/C(C=O)=C\c1ccccc1`, -0.708%.
The same measure, in the same setting: with `Cc1cccc(Nc2cc(Cl)nc(SCC(=O)O)n2)c1C` the figure was -0.841%; with `COc1ccccc1O`, 1.37%.
The same measure, in the same setting: to `O=C(O)CCCCC1CCSS1` (stereo not given) belongs 12%; to `C#C[C@]1(O)CC[C@H]2[C@@H]3CCc4cc(O)ccc4[C@H]3CC[C@@]21C`, 3.23%.
As for `COc1ccc(O)cc1`, the “PLD induction” value is -0.13%.
Consider `COc1cc2c(c(OC)c1OC)-c1ccc(OC)c(=O)cc1[C@@H](NC(C)=O)CC2`, for which the Potency is 0.708 µM (active).
As for `CO[C@H]1C=CO[C@@]2(C)Oc3c(C)c(O)c4c(O)c(c(/C=N/N5CCN(C)CC5)c(O)c4c3C2=O)NC(=O)/C(C)=C\C=C[C@H](C)[C@H](O)[C@@H](C)[C@@H](O)[C@@H](C)[C@H](OC(C)=O)[C@@H]1C`, the “PLD induction” value was -0.0138%.
Still for that read-out and setting: to `NC(=O)OCC(COC(N)=O)c1ccccc1` belongs 0.442%; to `NC(=O)NO`, -0.0539%.

Tested on in another assay: not listed separately
Put plainly: qHTS assay to identify small molecule HDAC inhibitors (AID 1259364). For activity change, negative = inhibition: top concentration of the series differs between compounds. Note: nearly all actives have a fitted effect of over 45% in size. The note with it: HCT-116 HDAC-Glo I/II luminescence, 2 h; series mostly up to 92.4 µM; activity change, negative = inhibition: at the top concentration. In a few lines: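 Cells (HCT-116, wild type) are seeded at 1,500 per well, incubated overnight, treated with compound in DMSO for 2 hr, then developed with HDAC-Glo I/II reagent for 30 min at room temperature.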
Take `O=[N+]([O-])c1ccc(O)cc1`: the Potency entry is “inactive”.
Regarding `O=C1OC(c2ccc(O)cc2)(c2ccc(O)cc2)c2ccccc21`, the Potency result was “inactive”.
Still for that read-out and setting: with `N[C@@H](Cc1c[nH]c2ccccc12)C(=O)O` the entry was “inactive”; with `NC(=O)c1ccc([N+](=O)[O-])cc1Cl`, “inactive”; with `CN(C)C=O`, “inactive”.
The same measure, in the same setting: with `C=C(C)OC(C)=O` the entry was “inactive”.
`CC(=O)/C=C/C1=C(C)CCCC1(C)C`: the Potency entry was “inactive”.
For the molecule `c1ccc2[nH]c(-c3cscn3)nc2c1`, the Potency was 9.75 µM (active) and 486 nM (active) and 1.19 µM (active).
Still for that read-out and setting: with `CC1=C(/C=C/C(C)=C/C=C/C(C)=C/C(=O)O)C(C)(C)CCC1` the entry was “inactive”; with `CCCCC/C(C=O)=C\c1ccccc1`, “inactive”; with `Cc1cccc(C)c1O`, “inactive”.
Same read-out and setting: to `Cc1cccc(Nc2cc(Cl)nc(SCC(=O)O)n2)c1C` belongs “inactive”.
The same measure, in the same setting: to `CC(C)CC(C)CC(O)CC(C)C` (stereo not given) belongs “inactive”; to `CC(=O)CCC(C)C`, “inactive”; to `COc1ccccc1NC(=O)CC(C)=O`, “inactive”.
Turning to `COc1ccccc1O`, the Potency result is “inactive”.
Consider `O=C(O)CCCCC1CCSS1` (stereo not given), for which the Potency entry was “inactive”.
Still for that read-out and setting: to `C#C[C@]1(O)CC[C@H]2[C@@H]3CCc4cc(O)ccc4[C@H]3CC[C@@]21C` belongs “inactive”.
On to `CCCCOCCOCCOC(C)=O`, for which the Potency result is “inactive”.
The same measure, in the same setting: with `COc1ccc(O)cc1` the entry was “inactive”.
On the same count and under the same terms, with `COc1cc2c(c(OC)c1OC)-c1ccc(OC)c(=O)cc1[C@@H](NC(C)=O)CC2` the entry was “inactive”; with `C[C@]12CC[C@@H]3c4ccc(O)cc4C[C@@H](CCCCCCCCCS(=O)CCCC(F)(F)C(F)(F)F)[C@H]3[C@@H]1CC[C@@H]2O` (stereo not given in full), “inactive”; with `CO[C@H]1C=CO[C@@]2(C)Oc3c(C)c(O)c4c(O)c(c(/C=N/N5CCN(C)CC5)c(O)c4c3C2=O)NC(=O)/C(C)=C\C=C[C@H](C)[C@H](O)[C@@H](C)[C@@H](O)[C@@H](C)[C@H](OC(C)=O)[C@@H]1C`, “inactive”.
Same read-out and setting: to `COC(=O)C1CCC(C(=O)OC)CC1` (stereo not given) belongs “inactive”; to `COCC(C)N` (stereo not given), “inactive”; to `O=C1CCCCCN1`, “inactive”.
Turning to `NC(=O)OCC(COC(N)=O)c1ccccc1`, the Potency result was “inactive”.
As to `CCCCOC(=O)CCCCCCCCC(=O)OCCCC`, the Potency result was “inactive”.
Turning to `NC(=O)NO`, the Potency result was “inactive”.

The values above are taken from PubChem BioAssay (Tox21).
